This passage reports Potency results from PubChem BioAssay AID1347147 (National Center for Advancing Translational Sciences (NCATS), 2019).

Records with an inconclusive call do not appear. Entries that show only a call come without a potency. Calls of active or inactive are those of the source. Calls come from the whole dose curve; as a rule, active = well fitted inhibition curve with a large enough effect; inconclusive = small, poorly fitted or top-dose-only effect; inactive = no such curve, though single readings can be large or run the other way.

The assay addresses N-terminal Xaa-Pro-Lys N-methyltransferase 1 (Homo sapiens) (UniProt Q9BV86). The assay can be described thus: qHTS Assay for Inhibitors of N-terminal methyltransferase 1 (NTMT1): MTaseGlo Confirmatory Screen, Round 2. The method in brief:
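Luminescent MTase-Glo readout of SAH formed in 30 min at RT by 125 nM NTMT1, 100 µM SAM and 1 µM SPKRIA substrate, after ~15 min compound preincubation. Percent inhibition versus no-enzyme and DMSO controls was Hill-fitted.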
Potency is the fitted concentration of half-maximal effect.

Sequence of N-terminal Xaa-Pro-Lys N-methyltransferase 1 (Homo sapiens) (Q9BV86 whole entry, looked up): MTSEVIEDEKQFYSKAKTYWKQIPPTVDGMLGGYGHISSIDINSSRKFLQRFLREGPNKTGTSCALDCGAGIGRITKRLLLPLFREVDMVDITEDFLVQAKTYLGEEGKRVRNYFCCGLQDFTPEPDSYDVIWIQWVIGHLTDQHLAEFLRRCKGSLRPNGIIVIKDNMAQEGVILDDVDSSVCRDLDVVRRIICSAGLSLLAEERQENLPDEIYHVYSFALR

On to `O=C(O)Cc1ccc(O)c(O)c1`, for which the Potency entry was “inactive”. For `Oc1ccc(O)cc1`, the Potency result is “inactive”. Take `Cc1cc(C)c(CNC(=O)c2cc(-c3ccc(CN4CCOCC4)cc3)cc3c2cnn3C2CCCC2)c(=O)[nH]1`: the Potency result is “inactive”. On to `CCn1nc(C(=O)O)c(=O)c2cc3c(cc21)OCO3`, for which the Potency result is “inactive”. Next, `CC(C)COCC(CN(Cc1ccccc1)c1ccccc1)N1CCCC1` (stereo unspecified): “inactive”; `CCN(CC)C(C)CN1c2ccccc2Sc2ccccc21` (stereo unspecified): “inactive”; `O=C1NC(=O)C(c2ccccc2[N+](=O)[O-])=C1Nc1ccc(O)c(Cl)c1`: “inactive”. As for `COc1ccccc1N1CCN(CCN2C(=O)CC3(CCCC3)CC2=O)CC1`, the Potency entry is “inactive”. Consider `Oc1cc(O)c2c(c1)O[C@H](c1ccc(O)c(O)c1)[C@@H](O)C2`, for which the Potency entry is “inactive”. `O=S(=O)(c1cccc2c(Cl)cccc12)N1CCCNCC1`: the Potency result is “inactive”. For `CN(C)CCCN1c2ccccc2Sc2ccc(Cl)cc21`, the Potency result is “inactive”. Next, `N#CC(C#N)=C(N)/C(C#N)=C/c1ccc(O)cc1`: “inactive”; `CC(=O)/C=C1\C(=O)N(C)c2ccccc21`: “inactive”; `CN1Cc2sccc2C(c2ccc(O)c(O)c2)C1` (stereo unspecified): “inactive”. The value for `CN(C)c1ccc(/C=C2\C(=O)Nc3ccccc32)cc1` was “inactive”; that for `CCCc1cc(C)[nH]c(=O)c1CNC(=O)c1cc(-c2ccc(N3CCN(C(C)C)CC3)nc2)cc2c1cnn2C(C)C` was “inactive”. The value for `NS(=O)(=O)c1cccc2c1c([N+](=O)[O-])cc1nc(O)c(O)nc12` was “inactive”; that for `O=c1[nH]c(=S)[nH]c(-c2ccccc2)c1Cc1c(O)ccc2ccccc12` was “inactive”.

For `CCCCNc1ccc(C(=O)OCCN(C)C)cc1`, the Potency entry is “inactive”. As to `O=C1Cc2c([nH]c3ccc(Br)cc23)-c2ccccc2N1`, the Potency result is “inactive”. As for `COc1cc(/C=C(\C#N)C(=O)c2ccc(O)c(O)c2)cc(I)c1O`, the Potency entry is “inactive”. Regarding `CCC(=O)c1ccc2c(c1)N(CCCN(C)C)c1ccccc1S2`, the Potency entry was “inactive”. As to `C=CCN1CCc2cc(O)c(O)cc2[C@H](c2ccccc2)C1`, the Potency entry is “inactive”. For `CC#C[C@]1(O)CC[C@H]2[C@@H]3CCC4=CC(=O)CCC4=C3[C@@H](c3ccc(N(C)C)cc3)C[C@@]21C`, the Potency result was “inactive”. On to `CN1Cc2c(N)cccc2C(c2ccccc2)C1` (stereo unspecified), for which the Potency result is “inactive”. Regarding `COc1cc2c(NC3CCN(C(C)C)CC3)nc(N3CCC(F)(F)CC3)nc2cc1OCCCN1CCCCC1`, the Potency entry was “inactive”. On to `N.N.O=C(O)C1(C(=O)O)CCC1.[Pt]`, for which the Potency entry is “inactive”. On to `COc1cc(/C=C(\C#N)C(=O)Nc2nnc(C(F)(F)F)s2)ccc1OCc1ccc(C(F)(F)F)cc1C(F)(F)F`, for which the Potency result is “inactive”. Consider `NCCc1ccc(O)c(O)c1`, for which the Potency result was “inactive”. On to `Cc1nn(-c2ccccc2)c(C)c1/C=N/N1CCN(Cc2ccccc2)CC1`, for which the Potency entry is “inactive”. As to `COc1cc(CNC(=O)CCCCCCC(C)C)ccc1O`, the Potency result is “inactive”. As for `OCCNc1ncnc2c1ncn2[C@@H]1O[C@@H](CO)[C@H](O)[C@@H]1O`, the Potency entry is “inactive”. As to `O=[N+]([O-])c1ccc2c(c1)S(=O)(=O)C=C2`, the Potency entry is “inactive”. Next, `CC(C)NC[C@H](O)c1ccc(O)c(O)c1`: “inactive”; `Brc1c(NC2=NCCN2)ccc2nccnc12`: “inactive”. Consider `O=C1c2c(O)ccc(O)c2C(=O)c2c(NCCNCCO)ccc(NCCNCCO)c21`, for which the Potency was 31.6 µM (active).
